# Sampled rows, rich in hits. Any-hit rate of the full collection: about 12%.
# L3MBTL1 block = qHTS Assay for the Inhibitors of L3MBTL1 | 230,000 tested, 0.66% active | Lethal(3)malignant brain tumor-like protein 1 (Homo sapiens), Q9Y468 | Potency, µM (series often up to 57.1 µM), inactives show at the top dose activity, negative = inhibition, hits mostly inhibitors | AlphaScreen L3MBTL1–H3K9me1 peptide binding; note: % is set by controls: 0 for no effect and ±100 for the full control effect; nearly all actives have a fitted effect of over 60% in size
#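 L3MBTL1 (50 nM) pre-complexed 30 min with biotinylated H3(1-15)K9me1 peptide (75 nM), then compounds added for 30 min at room temperature; AlphaScreen streptavidin donor/nickel chelate acceptor beads (10 ug/mL final) read after 30 min dark incubation.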
# BAZ2B block = qHTS Assay for Inhibitors of BAZ2B; Bromodomain adjacent to zinc finger domain protein 2B (Homo sapiens), Q9UIF8; AlphaScreen BAZ2B-H3K14Ac peptide displacement; Potency, µM (series often up to 114 µM), for the others: top-dose activity change, negative = inhibition, actives largely listed as inhibitors; 360,000 tested, 4.4% active; AID 504333, 2011; note: % is set by controls: 0 for no effect and ±100 for the full control effect; nearly all actives have a fitted effect of over 60% in size
#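 Complex of BAZ2B and biotin-H3K14Ac (50 nM apiece) forms over 30 min at RT, then faces library compounds up to 110 uM for another 30 min; AlphaScreen beads added, 20 min dark incubation, luminescence read.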
# Sfp PPTase inh = qHTS Assay for Inhibitors of Bacillus subtilis Sfp phosphopantetheinyl transferase (PPTase); 4'-phosphopantetheinyl transferase ffp (Bacillus subtilis), Q9F4F7; Biochemical Sfp PPTase activity, qHTS; 310,000 tested, 3.5% active; AID 1490, 2009; Potency, µM, for inactives: largest response in the series, negative = inhibition, hits mostly inhibitors;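 note: the enzyme is Sfp with the accession as filed and its product quenches rhodamine fluorescence; 0% = enzyme reaction without inhibitor and -100% = no enzyme wells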
#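 Fluorescence-quenching assay with 15 nM Sfp, 5 uM rhodamine-CoA and 12.5 uM BHQ-2-labelled ybbR peptide in pH 7.6 Hepes/MgCl2 buffer. Enzyme was pre-incubated with compound for 15 min at room temperature. Rate was taken from the 30-min fluorescence change (525/598 nm).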
# HP1b binding inh = HTS for Inhibitors of HP1-beta Chromodomain Interactions with Methylated Histone Tails; AlphaScreen HP1-beta / biotin-H3K9me3 peptide binding; Potency, µM (doses to about 114 µM), for inactives: at the top dose activity change, negative = inhibition, actives largely listed as inhibitors; 390,000 tested, 0.56% active; AID 540317, 2011; note: nearly all actives have a fitted effect of over 70% in size
# Target sequence (P83916 whole entry, looked up): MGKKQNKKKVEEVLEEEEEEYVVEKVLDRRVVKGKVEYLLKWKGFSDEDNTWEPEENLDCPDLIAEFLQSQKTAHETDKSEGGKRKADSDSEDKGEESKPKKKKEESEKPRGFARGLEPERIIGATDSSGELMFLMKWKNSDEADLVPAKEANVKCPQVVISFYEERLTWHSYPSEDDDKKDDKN
#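 AlphaScreen: HP1-beta (50 nM) preformed 30 min with biotin-H3(1-18)K9me3 peptide (50 nM) in PBS pH 7.4, 0.01% Tween-20. Compound added for 30 min at RT, then streptavidin donor/nickel chelate acceptor beads (10 ug/mL) for 30 min.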
# JMJD2A Tudor = qHTS Assay for Inhibitors of JMJD2A-Tudor Domain; Lysine-specific demethylase 4A (Homo sapiens), O75164; AlphaScreen JMJD2A-Tudor / H3K4me3 peptide binding; Potency, µM (top dose mostly 114 µM), inactives show at the top dose activity change, negative = inhibition, usual class: inhibitors; 390,000 tested, 4.4% active; AID 504339, 2011; note: % is set by controls: 0 for no effect and ±100 for the full control effect; nearly all actives have a fitted effect of over 50% in size
# G9a inh = qHTS Assay for Inhibitors of Histone Lysine Methyltransferase G9a; AID 504332, 2011; 350,000 tested, 8.8% active; G9a H3K9 monomethylation, AlphaScreen, 2 h; Potency, µM (series often up to 102 µM), for the others: at the highest dose activity, negative = inhibition, usual class: inhibitors; note: % is set by controls: 0 for no effect and ±100 for the full control effect; nearly all actives have a fitted effect of over 75% in size
# Target sequence (Q96KQ7 913-1193 limits assumed): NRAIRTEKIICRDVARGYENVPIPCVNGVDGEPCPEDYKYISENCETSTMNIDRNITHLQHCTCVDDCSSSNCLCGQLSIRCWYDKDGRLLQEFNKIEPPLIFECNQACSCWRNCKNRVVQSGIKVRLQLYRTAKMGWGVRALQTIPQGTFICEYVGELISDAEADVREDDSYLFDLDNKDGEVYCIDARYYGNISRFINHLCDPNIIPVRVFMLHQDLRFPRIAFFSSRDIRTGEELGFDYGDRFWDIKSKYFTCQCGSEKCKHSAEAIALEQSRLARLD
#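 Quantitative HTS format: methyltransferase activity on a biotin-tagged H3K9 peptide is measured by AlphaScreen, using a rabbit anti-monomethyl-H3K9 antibody with streptavidin donor and anti-IgG acceptor beads. Final levels are 20 nM enzyme, 500 nM peptide, 20 uM SAM; 2 h RT.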
# Active calls of the source: *; ? = inconclusive; nt = no result given; [ ] = dose if it differs, or a comment. Calls come from the whole dose curve; as a rule, active = well fitted curve in the direction sought with a large enough effect; inconclusive = small, poorly fitted or top-dose-only effect, or another doubt; inactive = no such curve, though single readings can be large; an effect the other way counts as inactive or inconclusive. Potency is the fitted concentration of half-maximal effect.
SMILES,L3MBTL1 block,BAZ2B block,Sfp PPTase inh,HP1b binding inh,JMJD2A Tudor,G9a inh
c1ccc2c(c1)OCC(c1nnc3sc(-c4ccc5c(c4)OCO5)nn13)O2 (stereo not drawn),2.2%,-3.5%,25.1µM*,?,-28.8%,5.01µM*
CCC(=O)NC(c1cc(Cl)c2ccccc2c1O)C(C)C (stereo not drawn),8.0%,-9.4%,nt,66.8%,2.1%,-1.6%[0.501 µM]
O=C(CSc1ccc(Cl)cc1)N/N=C/c1ccc([N+](=O)[O-])o1,nt,?,-26.9%,27.6%,-22.1%,?
CC(C)CN(CCOc1cccc(N2C(=O)C3=C(CCCC3)C2=O)c1)CC(C)C,-6.6%,5.8%,-7.1%,77.4%,-2.1%[57.1 µM],8.0%[59 µM]
S=C(Nc1ccc(-c2nc3ccccc3[nH]2)cc1)Nc1cccnc1,nt,-27.0%,-20.8%,-36.1%,-34.2%,44.7µM*
CCOC(=O)C1=C(C)NC2(O)c3ccccc3C(=O)C12O (stereo not drawn),-14.0%,?,79.4µM*,0.7%,?,-32.6%[59 µM]
Cc1sc2nc(C3CC3)nc(SCC(=O)NCc3ccco3)c2c1C,-7.2%,-12.5%,?,25.7%,-14.7%,50.1µM*
N#CCC(=O)Nc1ccc(C(=O)NCCc2c[nH]c3ccccc23)cc1,nt,-27.6%,7.3%,-3.6%,-31.5%,-12.6%
Cc1[nH]c2ccccc2c1C1=NNC(=Nc2ccc(F)cc2)SC1,-10.6%,?,22.4µM*,?,56.2µM*,?
Cc1cc(C)cc(NC(=O)CSc2nc(N)c(NC(=O)c3cccs3)c(=O)[nH]2)c1,15.0%,-7.5%,-2.6%,15.3%,-15.0%,11.2µM*
COc1ccc(OC)c(N2C(=O)c3cccnc3C2=O)c1,-11.1%,79.4µM*,9.9%,49.6%,-31.7%,9.1%
COc1nc(Nc2ccccc2)nc(OC)n1,nt,nt,nt,16.1%,4.5%,nt
Cc1ccc(C(=O)O)cc1NC1(c2ccccc2)C(=O)c2ccccc2C1=O,nt,12.8%[57.1 µM],nt,30.0%,-2.9%,-5.5%[59 µM]
COc1ccc(C2C(C#N)=C(N)OC(C(C)(C)C)=C2C#N)cc1OC (stereo not drawn),-2.7%,-2.3%,5.5%,33.4%,-4.3%,20.1%
C/C(=N/OC(=O)c1ccc(C)cc1)c1ccc(N2C(=O)C3CCCCC3C2=O)cc1 (stereo not drawn),12.9%,9.6%,-8.2%,-10.7%,39.8µM*,-26.7%
CCOc1ccccc1NC(=O)c1c(C)cc(C)nc1SCC(=O)c1cccc(OC)c1,nt,0.2%,nt,10.6%,-16.6%,-0.9%[59 µM]
Cc1nc(SCC(=O)Nc2cccc(S(=O)(=O)N3CCOCC3)c2)nc(C)c1C,4.3%,nt,nt,-14.3%,-13.8%,nt
Cc1cccc(NC(=O)CSc2nnc(C3CC3)n2CC2CCCO2)c1C (stereo not drawn),nt,-1.7%,-0.8%,14.0%,-12.3%,-6.8%
CC1CCCN(C(=O)C2CCN(C(=O)Nc3ccccc3)CC2)C1 (stereo not drawn),0.0%,11.6%,nt,38.1%,-14.4%,14.8%[59 µM]
Cc1ccc(C)c(OCCCC(=O)NC2CCCCC2)c1,2.5%,11.1%,23.7%,37.8%,-9.8%,-0.6%
O=C(CSc1nc2ccsc2c(=O)n1-c1ccc(Br)cc1)NCc1ccc(Cl)cc1,nt,-1.6%,nt,40.2%,5.2%,?
CCOc1cc(/C=C2\SC(=S)N(C(C(=O)O)c3ccccc3)C2=O)ccc1O (stereo not drawn),-11.9%,-20.4%,39.8µM*,?,-22.1%[11.4 µM],44.7µM*
Cc1ccc(-c2csc(N3CCC[C@@H]3C(=O)NCCn3c(-c4ccncc4)nc4ccccc43)n2)cc1,-6.5%,44.7µM*,-6.4%,-19.3%,?,44.7µM*
Cc1c(N(C)C)nc2ccccc2c1N,6.0%[11.4 µM],44.7µM*,-17.4%,14.1µM*,1µM*,?
CCn1c(O)c(/C=C2\C=Nc3ccccc32)sc1=Nc1ccccc1,-20.6%,-30.8%[57.1 µM],27.0%,1.2%,-23.9%,33.8%
SMILES,L3MBTL1 block,BAZ2B block,Sfp PPTase inh,HP1b binding inh,JMJD2A Tudor,G9a inh
CCc1ccc2[nH]c(=O)c(CN(Cc3ccccc3)Cc3nnnn3Cc3ccccc3)cc2c1,nt,nt,nt,16.2%[57 µM],-33.1%[57.1 µM],nt
Cn1c(=O)c2c([nH]c(=S)n2CCCc2ccccc2)n(C)c1=O,-3.1%[2.29 µM],28.2µM*,50.1µM*,15.8µM*,5.01µM*,18.4%[0.501 µM]
COc1ccc(N(Cc2ccccc2)C(=O)c2nc(S(C)(=O)=O)ncc2Cl)cc1,nt,-11.0%,nt,40.3%,-13.5%,11.2µM*
Cc1cccc(NC(=S)N(CCCN2CCOCC2)Cc2ccccn2)c1,-6.3%,4.7%,8.1%,0.5%,-13.6%,4.9%[59 µM]
COc1ccc(C)cc1S(=O)(=O)N1c2ccc(C)cc2C2CN(C)CCC21 (stereo not drawn),-8.1%,6.6%,nt,-11.8%,-28.2%,?
Cc1ccccc1Nc1c(-c2cccc(Cl)c2)nc2ncccn12,nt,0.5%,nt,44.3%,-7.5%,-7.2%[59 µM]
O=C(N/N=C/c1ccc2c(c1)OCO2)c1sc2cc(Cl)ccc2c1Cl,2.3%,?,-11.0%,103.0%,89.1µM*,0.8%[59 µM]
CCc1ccc2c(c1)c(=O)c(C(=O)c1ccccc1)cn2CC(=O)Nc1ccc(C)c(Cl)c1,nt,-11.9%,nt,8.3%,?,-7.4%[59 µM]
COc1ccc(-c2csc(NC(=O)CSc3nc(C)nc4sc(C(=O)O)c(C)c34)n2)cc1,4.2%,50.1µM*,-3.6%,22.4µM*,22.4µM*,nt
O=C(N/N=C/c1cccnc1)c1ccc(NC(=O)c2cccc(Cl)c2)cc1,nt,-25.2%,6.6%,?,-30.3%,31.6µM*
Cc1cc(NCCCn2ccnc2)n2nc(C)c(-c3ccccc3)c2n1,nt,?,-5.2%,-0.2%,?,-41.0%[59 µM]
O=C(c1cccnc1)N1CCN(Cc2cccc(F)c2)CC1,nt,31.6µM*,79.4µM*,44.7µM*,1.58µM*,3.16µM*
